From the supplement of paper PMC9950053 come the findings set out here.

SMILES strings stand for the structures. Where a name gives a salt, the structure may show the parent alone.

The subject of the assay is Danio rerio larvae (5 dpf). Briefly: 1-h baseline activity (% time moving, periods 1-6) minus DMSO control (percentage points); higher = more locomotor activity than DMSO larvae. Conditions: 10 µM; exposure time: 3 h pre-incubation + 3 h imaging. As to the method: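 Wild-type 5 dpf zebrafish larvae (n=48 per drug, 96-well plates, 28.5 °C) were exposed to Tocris FDA-approved library compounds at 10 µM (0.1% DMSO) for 3 h before and 3 h during imaging. Images were taken every 6 s during visual and acoustic stimuli, and larvae were tracked with Z-LaP Tracker. Each measure is the treated-group mean minus the DMSO control mean (n=844), in percentage points. This mapping covers compounds with 5-character plate codes.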
Take `CCCCCCCN(CC)CCCC(O)c1ccc(NS(C)(=O)=O)cc1` (configuration not stated) [Ibutilide hemifumarate]: the 1-h baseline activity was -6.03.

For `COc1cc2nccc(Oc3ccc(NC(=O)C4(C(=O)Nc5ccc(F)cc5)CC4)cc3)c2cc1OC`, the 1-h baseline activity was 15.1.

Regarding `CC(C)(C(=O)O)c1ccc(C(O)CCCN2CCC(C(O)(c3ccccc3)c3ccccc3)CC2)cc1` (configuration not stated) [Fexofenadine hydrochloride], the 1-h baseline activity amounted to 5.08.

With `OCc1cc(C(O)CNCCCCCCOCCCCc2ccccc2)ccc1O` (configuration not stated) [Salmeterol xinafoate], the 1-h baseline activity stood at 12.2.

Take `CC(=O)Nc1ccc(O)cc1` [Acetaminophen]: the 1-h baseline activity was found to be 6.48.

As to `OC(c1cc(C(F)(F)F)nc2c(C(F)(F)F)cccc12)C1CCCCN1` (configuration not stated) [Mefloquine hydrochloride], the 1-h baseline activity was -2.24.

Regarding `C[C@@H]1C[C@H]2[C@@H]3CCC4=CC(=O)C=C[C@]4(C)[C@@]3(F)[C@@H](O)C[C@]2(C)[C@@]1(O)C(=O)CO` [Dexamethasone], the 1-h baseline activity is 15.7.

In the case of `Clc1ccc2nsnc2c1NC1=NCCN1` [Tizanidine hydrochloride], the 1-h baseline activity was -14.

As for `O=C(O)C[C@H](O)C[C@H](O)/C=C/c1c(C2CC2)nc2ccccc2c1-c1ccc(F)cc1` [Pitavastatin calcium], the 1-h baseline activity is -1.53.

In the case of `COCCc1ccc(OCC(O)CNC(C)C)cc1` (configuration not stated) [Metoprolol tartrate], the 1-h baseline activity was 3.15.

Turning to `COc1cc([C@@H]2c3cc4c(cc3[C@@H](O[C@@H]3O[C@@H]5CO[C@@H](C)O[C@H]5[C@H](O)[C@H]3O)[C@H]3COC(=O)[C@H]23)OCO4)cc(OC)c1O` [Etoposide], the 1-h baseline activity amounted to 4.86.

On to `CNCc1ccc(-c2[nH]c3cc(F)cc4c3c2CCNC4=O)cc1` [Rucaparib camsylate], for which the 1-h baseline activity was -14.5.

`NS(=O)(=O)c1cc2c(cc1Cl)NC(C1CC3C=CC1C3)NS2(=O)=O` (configuration not stated) [Cyclothiazide]: the 1-h baseline activity amounted to 0.814.

On to `C#CCN[C@@H]1CCc2ccccc21` [Rasagiline mesylate], for which the 1-h baseline activity came out at 4.3.

Take `CCCC1O[C@@H]2C[C@H]3[C@@H]4CCC5=CC(=O)C=C[C@]5(C)[C@H]4[C@@H](O)C[C@]3(C)[C@]2(C(=O)CO)O1` (some centres not stated) [Budesonide]: the 1-h baseline activity stood at 3.74.

Consider `COc1ccccc1Oc1c(NS(=O)(=O)c2ccc(C(C)(C)C)cc2)nc(-c2ncccn2)nc1OCCO` [Bosentan], for which the 1-h baseline activity was 1.43.

Regarding `COc1cc(N)c(Cl)cc1C(=O)NC1CCN(CCCOc2ccc(F)cc2)CC1OC` (configuration not stated) [Cisapride], the 1-h baseline activity was -0.963.

For the compound `CNC(=O)c1cc(Oc2ccc(NC(=O)Nc3ccc(Cl)c(C(F)(F)F)c3)cc2)ccn1` [Sorafenib], the 1-h baseline activity was -0.439.

For the compound `OCCN1C[C@H](O)[C@@H](O)[C@H](O)[C@H]1CO` [Miglitol], the 1-h baseline activity was -2.34.

As for `CCCc1nn(C)c2c(=O)[nH]c(-c3cc(S(=O)(=O)N4CCN(C)CC4)ccc3OCC)nc12` [Sildenafil citrate], the 1-h baseline activity is -12.4.

In the case of `CN(C)CCc1c[nH]c2ccc(C[C@H]3COC(=O)N3)cc12` [Zolmitriptan], the 1-h baseline activity turned out to be 6.44.

With `COc1ccccc1OCC(O)CN1CCN(CC(=O)Nc2c(C)cccc2C)CC1` (configuration not stated) [Ranolazine dihydrochloride], the 1-h baseline activity is 8.63.

Regarding `CCc1nc(N)nc(N)c1-c1ccc(Cl)cc1` [Pyrimethamine], the 1-h baseline activity is -1.81.

As to `O=C1CCc2ccc(OCCCCN3CCN(c4cccc(Cl)c4Cl)CC3)cc2N1` [Aripiprazole], the 1-h baseline activity was found to be 6.58.

On to `CC[C@H]1OC(=O)[C@H](C)[C@@H](O[C@H]2C[C@@](C)(OC)[C@@H](O)[C@H](C)O2)[C@H](C)[C@@H](O[C@@H]2O[C@H](C)C[C@H](N(C)C)[C@H]2O)[C@](C)(O)C[C@@H](C)CN(C)[C@H](C)[C@@H](O)[C@]1(C)O` [Azithromycin], for which the 1-h baseline activity is -12.

`CN(C)C(=N)NC(=N)N` [Metformin hydrochloride]: the 1-h baseline activity is -8.39.

On to `NC(=O)OCC(COC(N)=O)c1ccccc1` [Felbamate], for which the 1-h baseline activity is -2.82.

Take `O=c1n(CCCN2CCN(c3cccc(Cl)c3)CC2)nc2ccccn12` [Trazodone hydrochloride]: the 1-h baseline activity is -3.8.

As for `N#Cc1ccc2[nH]cc(CCCCN3CCN(c4ccc5oc(C(N)=O)cc5c4)CC3)c2c1` [Vilazodone hydrochloride], the 1-h baseline activity is -24.2.

With `Cc1cc2c(s1)Nc1ccccc1N=C2N1CCN(C)CC1` [Olanzapine], the 1-h baseline activity stood at 6.18.

Consider `CC(C)OC(=O)C(C)(C)Oc1ccc(C(=O)c2ccc(Cl)cc2)cc1` [Fenofibrate], for which the 1-h baseline activity amounted to 6.92.

`C[C@H]1O[C@H](O[C@H]2[C@H](O)[C@@H](O)[C@@H](O[C@H]3[C@H](O)[C@@H](O)C(O)O[C@@H]3CO)O[C@@H]2CO)[C@H](O)[C@@H](O)[C@@H]1N[C@H]1C=C(CO)[C@@H](O)[C@H](O)[C@H]1O` (some centres not stated) [Acarbose]: the 1-h baseline activity is -1.61.

Consider `N#C[C@@H]1C[C@@H]2C[C@@H]2N1C(=O)[C@@H](N)C12CC3CC(CC(O)(C3)C1)C2` [Saxagliptin hydrochloride], for which the 1-h baseline activity is 2.3.

As for `CC(C)COCC(CN(Cc1ccccc1)c1ccccc1)N1CCCC1` (configuration not stated) [Bepridil hydrochloride], the 1-h baseline activity is -2.55.

`CN[C@H]1CC[C@@H](c2ccc(Cl)c(Cl)c2)c2ccccc21` [Sertraline hydrochloride]: the 1-h baseline activity was -24.

Regarding `CNS(=O)(=O)Cc1ccc2[nH]cc(CCN(C)C)c2c1` [Sumatriptan succinate], the 1-h baseline activity was determined as 9.45.

As to `CC(=O)Oc1cc2c(s1)CCN(C(C(=O)C1CC1)c1ccccc1F)C2` (configuration not stated) [Prasugrel], the 1-h baseline activity is -2.32.
